# Data: the supplement of paper PMC7765376
# Structures can show the parent of a compound that is named as a salt. Over roughly 1,500 compounds, “Excess HSA synergy score (sum over dose matrix of excess over highest single agent)” has its median near 43; the lowest 2% begin near -900. This excerpt belongs to a sample that is enriched for the lowest values.
# System: PEO-1
# Assay: Excess HSA synergy score (sum over dose matrix of excess over highest single agent) (score (summed % response)); higher = less synergy / more antagonism (negative = synergy)
# Settings: 72 h, read-out: viability/apoptosis luminescence (CellTiter-Glo or Caspase3-Glo / not stated per table)
# [1] = matrix design: 6x6, 5-fold dilutions (primary screen)
SMILES,Excess HSA synergy score [1],"Excess HSA synergy score (matrix design: 10x10, 9-step dilutions (confirmatory))"
CC(C)(C)[C@H](NC(=O)c1ccc(N)c(Cl)c1)C(=O)N1CCC[C@H]1C(=O)N[C@H](C#N)CC(=O)O + CC[C@H](NC(=O)[C@H](C)NC)C(=O)N1C[C@@H](O)C[C@H]1Cc1c(-c2[nH]c3cc(F)ccc3c2C[C@@H]2C[C@H](O)CN2C(=O)[C@H](CC)NC(=O)[C@H](C)NC)[nH]c2cc(F)ccc12 [Birinapant],307,–
COc1cc([C@@H]2c3cc4c(cc3[C@@H](O[C@@H]3O[C@@H]5CO[C@@H](c6cccs6)O[C@H]5[C@H](O)[C@H]3O)[C@H]3COC(=O)[C@H]23)OCO4)cc(OC)c1O [Teniposide] + CC[C@H](NC(=O)[C@H](C)NC)C(=O)N1C[C@@H](O)C[C@H]1Cc1c(-c2[nH]c3cc(F)ccc3c2C[C@@H]2C[C@H](O)CN2C(=O)[C@H](CC)NC(=O)[C@H](C)NC)[nH]c2cc(F)ccc12 [Birinapant],-151,-1360
CN(C)c1ccc(C(=C2C=CC(=[N+](C)C)C=C2)c2ccc(N(C)C)cc2)cc1 [Methylrosaniline chloride] + CC[C@H](NC(=O)[C@H](C)NC)C(=O)N1C[C@@H](O)C[C@H]1Cc1c(-c2[nH]c3cc(F)ccc3c2C[C@@H]2C[C@H](O)CN2C(=O)[C@H](CC)NC(=O)[C@H](C)NC)[nH]c2cc(F)ccc12 [Birinapant],-147,–
CCS(=O)(=O)N1CC(CC#N)(n2cc(-c3ncnc4[nH]ccc34)cn2)C1 [Baricitinib] + CC[C@H](NC(=O)[C@H](C)NC)C(=O)N1C[C@@H](O)C[C@H]1Cc1c(-c2[nH]c3cc(F)ccc3c2C[C@@H]2C[C@H](O)CN2C(=O)[C@H](CC)NC(=O)[C@H](C)NC)[nH]c2cc(F)ccc12 [Birinapant],48.3,–
COc1ccc(C2=N[C@@H](c3ccc(Cl)cc3)[C@@H](c3ccc(Cl)cc3)N2C(=O)N2CCNC(=O)C2)c(OC(C)C)c1 [Nutlin-3] + CC[C@H](NC(=O)[C@H](C)NC)C(=O)N1C[C@@H](O)C[C@H]1Cc1c(-c2[nH]c3cc(F)ccc3c2C[C@@H]2C[C@H](O)CN2C(=O)[C@H](CC)NC(=O)[C@H](C)NC)[nH]c2cc(F)ccc12 [Birinapant],264,–
Cn1cnc(N)c2ncnc1-2 [3-Methyladenine] + CC[C@H](NC(=O)[C@H](C)NC)C(=O)N1C[C@@H](O)C[C@H]1Cc1c(-c2[nH]c3cc(F)ccc3c2C[C@@H]2C[C@H](O)CN2C(=O)[C@H](CC)NC(=O)[C@H](C)NC)[nH]c2cc(F)ccc12 [Birinapant],238,–
C=CCNc1c(O)cc2c(O)c1C[C@@H](C)C[C@H](OC)[C@H](O)[C@@H](C)/C=C(\C)[C@H](OC(N)=O)[C@@H](OC)/C=C\C=C(/C)C(=O)N2 [Retaspimycin] + CC[C@H](NC(=O)[C@H](C)NC)C(=O)N1C[C@@H](O)C[C@H]1Cc1c(-c2[nH]c3cc(F)ccc3c2C[C@@H]2C[C@H](O)CN2C(=O)[C@H](CC)NC(=O)[C@H](C)NC)[nH]c2cc(F)ccc12 [Birinapant],-10.7,–
C[C@@]12C[C@@]3(O)O[C@@H](O1)[C@]1(COC(=O)c4ccccc4)[C@H]3C[C@@]12O[C@@H]1O[C@H](CO)[C@@H](O)[C@H](O)[C@H]1O [Paeoniflorin] + CC[C@H](NC(=O)[C@H](C)NC)C(=O)N1C[C@@H](O)C[C@H]1Cc1c(-c2[nH]c3cc(F)ccc3c2C[C@@H]2C[C@H](O)CN2C(=O)[C@H](CC)NC(=O)[C@H](C)NC)[nH]c2cc(F)ccc12 [Birinapant],211,–
Cc1cccc(Nc2nc(-c3ccncc3)cs2)c1 + CC[C@H](NC(=O)[C@H](C)NC)C(=O)N1C[C@@H](O)C[C@H]1Cc1c(-c2[nH]c3cc(F)ccc3c2C[C@@H]2C[C@H](O)CN2C(=O)[C@H](CC)NC(=O)[C@H](C)NC)[nH]c2cc(F)ccc12 [Birinapant],69.4,–
COc1ccc(-c2cc3nccn3c(Nc3ncccc3C(N)=O)n2)cc1OC + CC[C@H](NC(=O)[C@H](C)NC)C(=O)N1C[C@@H](O)C[C@H]1Cc1c(-c2[nH]c3cc(F)ccc3c2C[C@@H]2C[C@H](O)CN2C(=O)[C@H](CC)NC(=O)[C@H](C)NC)[nH]c2cc(F)ccc12 [Birinapant],38,–
COc1ccc(C(C)=O)c(O)c1 [Paeonol] + CC[C@H](NC(=O)[C@H](C)NC)C(=O)N1C[C@@H](O)C[C@H]1Cc1c(-c2[nH]c3cc(F)ccc3c2C[C@@H]2C[C@H](O)CN2C(=O)[C@H](CC)NC(=O)[C@H](C)NC)[nH]c2cc(F)ccc12 [Birinapant],176,–
Cc1ccc(C(=O)N(CCCN)[C@@H](c2nc3cc(Cl)ccc3c(=O)n2Cc2ccccc2)C(C)C)cc1 [Ispinesib] + CC[C@H](NC(=O)[C@H](C)NC)C(=O)N1C[C@@H](O)C[C@H]1Cc1c(-c2[nH]c3cc(F)ccc3c2C[C@@H]2C[C@H](O)CN2C(=O)[C@H](CC)NC(=O)[C@H](C)NC)[nH]c2cc(F)ccc12 [Birinapant],-86.8,–
CC(=O)O/N=C1/C(=C2/C(=O)Nc3cc(Br)ccc32)Nc2ccccc21 [6-Bromoindirubin-3'-acetoxime] + CC[C@H](NC(=O)[C@H](C)NC)C(=O)N1C[C@@H](O)C[C@H]1Cc1c(-c2[nH]c3cc(F)ccc3c2C[C@@H]2C[C@H](O)CN2C(=O)[C@H](CC)NC(=O)[C@H](C)NC)[nH]c2cc(F)ccc12 [Birinapant],131,–
COc1cc([C@@H]2c3cc4c(cc3[C@@H](O[C@@H]3O[C@@H]5CO[C@@H](C)O[C@H]5[C@H](O)[C@H]3O)[C@H]3COC(=O)[C@H]23)OCO4)cc(OC)c1O [Etoposide] + CC[C@H](NC(=O)[C@H](C)NC)C(=O)N1C[C@@H](O)C[C@H]1Cc1c(-c2[nH]c3cc(F)ccc3c2C[C@@H]2C[C@H](O)CN2C(=O)[C@H](CC)NC(=O)[C@H](C)NC)[nH]c2cc(F)ccc12 [Birinapant],-89.6,–
Cc1[nH]c(/C=C2\C(=O)Nc3ccccc32)c(C)c1CCC(=O)O [Orantinib] + CC[C@H](NC(=O)[C@H](C)NC)C(=O)N1C[C@@H](O)C[C@H]1Cc1c(-c2[nH]c3cc(F)ccc3c2C[C@@H]2C[C@H](O)CN2C(=O)[C@H](CC)NC(=O)[C@H](C)NC)[nH]c2cc(F)ccc12 [Birinapant],23.6,–
NC(=O)Nc1cc(-c2cccc(F)c2)sc1C(=O)N[C@H]1CCCNC1 + CC[C@H](NC(=O)[C@H](C)NC)C(=O)N1C[C@@H](O)C[C@H]1Cc1c(-c2[nH]c3cc(F)ccc3c2C[C@@H]2C[C@H](O)CN2C(=O)[C@H](CC)NC(=O)[C@H](C)NC)[nH]c2cc(F)ccc12 [Birinapant],119,–
Nc1nccc(-c2ccc3noc(-c4ccc(Cl)cc4)c3c2)n1 [Pim 1 Inhibitor 2] + CC[C@H](NC(=O)[C@H](C)NC)C(=O)N1C[C@@H](O)C[C@H]1Cc1c(-c2[nH]c3cc(F)ccc3c2C[C@@H]2C[C@H](O)CN2C(=O)[C@H](CC)NC(=O)[C@H](C)NC)[nH]c2cc(F)ccc12 [Birinapant],12.2,–
COc1ccc(C(=O)CC2(O)C(=O)Nc3c(Cl)ccc(Cl)c32)cc1 (centres undefined) + CC[C@H](NC(=O)[C@H](C)NC)C(=O)N1C[C@@H](O)C[C@H]1Cc1c(-c2[nH]c3cc(F)ccc3c2C[C@@H]2C[C@H](O)CN2C(=O)[C@H](CC)NC(=O)[C@H](C)NC)[nH]c2cc(F)ccc12 [Birinapant],27,–
COC(=O)N[C@H](C(=O)N[C@@H](Cc1ccccc1)[C@@H](O)CN(Cc1ccc(-c2ccccn2)cc1)NC(=O)[C@@H](NC(=O)OC)C(C)(C)C)C(C)(C)C [Atazanavir sulfate] + CC[C@H](NC(=O)[C@H](C)NC)C(=O)N1C[C@@H](O)C[C@H]1Cc1c(-c2[nH]c3cc(F)ccc3c2C[C@@H]2C[C@H](O)CN2C(=O)[C@H](CC)NC(=O)[C@H](C)NC)[nH]c2cc(F)ccc12 [Birinapant],154,–
COc1cc(F)c(C(C)C)cc1-c1ccc(C(F)(F)F)cc1CN1C(=O)O[C@H](c2cc(C(F)(F)F)cc(C(F)(F)F)c2)[C@@H]1C [Anacetrapib] + CC[C@H](NC(=O)[C@H](C)NC)C(=O)N1C[C@@H](O)C[C@H]1Cc1c(-c2[nH]c3cc(F)ccc3c2C[C@@H]2C[C@H](O)CN2C(=O)[C@H](CC)NC(=O)[C@H](C)NC)[nH]c2cc(F)ccc12 [Birinapant],-71.8,–
Nc1cccc(-c2cc3c(Oc4cccc(O)c4)ncnc3[nH]2)c1 + CC[C@H](NC(=O)[C@H](C)NC)C(=O)N1C[C@@H](O)C[C@H]1Cc1c(-c2[nH]c3cc(F)ccc3c2C[C@@H]2C[C@H](O)CN2C(=O)[C@H](CC)NC(=O)[C@H](C)NC)[nH]c2cc(F)ccc12 [Birinapant],63.5,–
N#CC(c1ccnc(OCc2ccc(CN3CCOCC3)cc2)n1)c1nc2ccccc2s1 (centres undefined) + CC[C@H](NC(=O)[C@H](C)NC)C(=O)N1C[C@@H](O)C[C@H]1Cc1c(-c2[nH]c3cc(F)ccc3c2C[C@@H]2C[C@H](O)CN2C(=O)[C@H](CC)NC(=O)[C@H](C)NC)[nH]c2cc(F)ccc12 [Birinapant],104,–
NC(=O)c1ccc(N(C(N)=O)c2c(F)cccc2F)nc1-c1ccc(F)cc1F + CC[C@H](NC(=O)[C@H](C)NC)C(=O)N1C[C@@H](O)C[C@H]1Cc1c(-c2[nH]c3cc(F)ccc3c2C[C@@H]2C[C@H](O)CN2C(=O)[C@H](CC)NC(=O)[C@H](C)NC)[nH]c2cc(F)ccc12 [Birinapant],69.1,–
